From PubChem
This is a sample that favours compounds with a hit; in the whole collection about 7.8% have one here.
LASV entry inh – blocks Lassa virus binding to or entry into cells; Lassa virus pseudotype entry inhibition, cell reporter; Potency, µM (titrated, usually from 37.9 µM), inactives show at the top dose activity change, negative = inhibition, actives largely listed as inhibitors; hit rate 1.2% among 300,000; calls by dose curve; tested in HEK293 cells; also: potency is read from the fitted curve at half-maximal effect; nearly all actives have a fitted effect of over 50% in size
Vaccinia mCherry – inhibitors of vaccinia virus infection (mCherry reporter signal) | Vaccinia virus mCherry reporter infection, fluorescence | Potency, µM (highest dose often 36.5 µM), inactives show top-dose activity change, negative = inhibition, hits mostly inhibitors | hit rate 0.63% among 310,000; calls by dose curve; tested in A549 cells; also: potency is read from the fitted curve at half-maximal effect; nearly all actives have a fitted effect of over 35% in size
Vaccinia Venus – inhibitors of vaccinia virus (Venus reporter) | Vaccinia virus Venus reporter expression, fluorescence | Potency, µM (doses to about 36.5 µM), for inactives: at the highest dose activity change, negative = inhibition, actives largely listed as inhibitors | hit rate 0.46% among 330,000 | AID 720580; calls by dose curve; tested in A549 cells; also: potency is read from the fitted curve at half-maximal effect; nearly all actives have a fitted effect of over 30% in size
HCV inhibitor – blocks hepatitis C virus; hit rate 3.4% among 340,000; Huh7.5.1 HCVcc-Cre infection, luciferase reporter, 44 h; Potency, µM (highest dose often 41.8 µM), for inactives: top-dose activity change, negative = inhibition, hits mostly inhibitors; active = well fitted inhibition curve with a large enough effect; inconclusive = small, poorly fitted or top-dose-only effect, or another doubt; inactive = no such curve, though single readings can be large or run the other way; also: potency is read from the fitted curve at half-maximal effect
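Cells (1,000/well) were plated 4 h before compound, then infected with HCVcc-Cre virus (~0.5 moi). After 44 h further culture, infection was read as luciferase luminescence following a 15 min substrate incubation at room temperature.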
HCMV inh – blocks human cytomegalovirus replication; HFF cells, HCMV-luciferase reporter, 72 h; active compounds read low; activity change, negative = inhibition, % at 57.5 µM; hit rate 4.5% among 410,000; AID 1259415; in the data active = activity change below about -60%; inconclusive = no clear call, values can overlap the other calls; inactive = above about -39%
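After 16 h attachment at 37C, HFF cells received test compound and HCMV-luciferase (1 PFU/cell); reporter luminescence read 72 h later, data normalized against buffer-only and known inhibitor Salinomycin.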
MARV entry inh – blocks Marburg virus binding to or entry into cells | Marburg virus pseudotyped entry inhibition, cell reporter | Potency, µM (series often up to 37.8 µM), for inactives: at the highest dose activity change, negative = inhibition, actives largely listed as inhibitors | hit rate 1.8% among 300,000; calls by dose curve; tested in HEK293 cells; also: potency is read from the fitted curve at half-maximal effect
Numbers without * were called inactive; i = inactive; ? = inconclusive; · = not tested or not shown; + = active, no number; ! = a repeat was not active; [ ] = remark or other dose. % is scaled to controls: 0 for no effect and ±100 for the full control effect.

SMILES	LASV entry inh	Vaccinia mCherry	Vaccinia Venus	HCV inhibitor	HCMV inh	MARV entry inh
O=C(CCCc1nc2ccccc2s1)Nc1nccs1	-2.2%	-18.8%	-11.1%	-7.0%	154.2	?
COc1ccc(Nc2nc(Nc3ccc(OC)cc3)nc(-n3[nH]c(=O)c(C)c3C)n2)cc1	-16.1%	?	-28.4%	10µM*	13.3	?
CCCCc1c(-c2ccccc2F)ncn1CCc1ccccc1OC	·	-8.0%	0.8%	·	?	·
COc1ccc(-n2c(C)c(C(C)=O)c3cc(O)ccc32)cc1	·	·	·	-5.8%	-64.8*	-8.8%
CN(C)CCNC(=O)c1cccc(-c2cnc3c(NC=O)cc(-c4cccs4)cn23)c1	·	16.3%	-8.0%	·	-87.4*	·
COC(=O)C1=C(C)NC(C)=C([N+](=O)[O-])[C@H]1c1ccccc1C(F)(F)F	·	11.4%	-13.0%	·	·	-6.4%
CC(=O)c1cccc(-c2cnc3c(NC=O)cc(-c4ccc(C(=O)N5CCOCC5)cc4)cn23)c1	·	2.1%	-12.1%	·	-4.8	·
O=C(O)C1=CC(=C(c2ccc(O)c(C(=O)O)c2)c2ccc(O)c(C(=O)O)c2)C=CC1=O	?	-28.2%	-20.2%	7.9%	·	0.445µM*
COc1ccc(N(C(=O)c2snc(C(N)=O)c2N)C(C(=O)NCc2ccc(F)cc2)c2ccc(O)cc2)cc1 (configuration not stated)	2.82µM*	-6.0%	5.5%	?	-21.7	?
CC(C)OC(=O)C1C(=O)CC(C)(O)C(C(=O)OC(C)C)C1c1ccc(F)cc1 (configuration not stated)	-0.8%	i	-23.5%	8.3%	?	-3.3%
c1ccc(-c2ccc(-c3cn4c(n3)CCC4)cc2)cc1	10µM*	-13.6%	-21.6%	?	-61.7*	7.08µM*
CC(C)(C)OC(=O)[C@H](Cc1ccccc1)NC(=O)c1nc[nH]c1C(=O)N[C@@H](CCCCN)C(=O)OC(C)(C)C	·	i	-4.5%	-11.1%	-67.9*	·
CCOC(=O)C1CCN(Cc2cn3c(-c4ccc(OC)cc4)nnc3s2)CC1	9.3%[46.1 µM]	12.6%	10.0%	·	15.8	·
CCCCN1C2=C(C(=O)CCC2)C(c2ccc(Cl)c(Cl)c2)C2=C1c1ccccc1C2=O (configuration not stated)	2.31µM*	·	·	?	5.7	?
O=C(CCc1c[nH]c2ccccc12)N1CCN(c2ccc(O)cc2)CC1	?	?	?	?	-64.6*	?
CCN(CC)c1ccc(/C=N/NC(=O)c2cccc(S(=O)(=O)Nc3ccccc3OC)c2)c(O)c1	0.316µM*	2.51µM*	?	10µM*	-102.8*	5.62µM*
Cc1cc2cc(CNS(=O)(=O)c3ccc4ccccc4c3)ccc2n1C	·	-10.3%	14.7%	9.3%	14.3	·
COC(=O)C1=C(C)NC(C)=C(C(=O)OCC(C)C)C1c1ccccc1[N+](=O)[O-] (configuration not stated)	·	?	-27.8%	25.1µM*	?	·
CCC1=C(O)CC(O)=C(C2NNC(CCC(=O)O)C2C2NC3CCCCC3N2C)C1 (configuration not stated)	·	·	·	·	·	5.3%[46.1 µM]
Cc1ccc(S(=O)(=O)N(C)c2cc(S(=O)(=O)N3CCC(C)CC3)c(C)cc2C)cc1	?	·	-24.6%	10µM*	?	?
O=C(CN1C(=O)COc2ccc(S(=O)(=O)N3CCOCC3)cc21)N1CCN(c2ccccc2F)CC1	-6.2%[46.1 µM]	-8.3%	-6.2%	·	4.2	2.9%[46.1 µM]
CSc1ccc(OCC(=O)Nc2ccc(N3CCOCC3)c(Cl)c2)cc1	3.5%	-8.9%	-22.5%	10µM*	17.0	-7.5%
CCOC(=O)N(O)c1ccc(C=Cc2ccccc2)cc1	0.631µM*	?	?	3.98µM*	-62.2*	1.26µM*
COc1ccc(-n2nnnc2C2CCN(S(=O)(=O)c3cccc(Cl)c3C)CC2)cc1	7.4%[46.1 µM]	-8.0%	-17.2%	·	-39.9	4.9%[46.1 µM]
COc1cc(/C=N/OCC(=O)Nc2ccc(OC(F)F)cc2)ccc1OCc1ccccc1	?	-12.4%	-28.7%	?	12.4	7.08µM*
SMILES	LASV entry inh	Vaccinia mCherry	Vaccinia Venus	HCV inhibitor	HCMV inh	MARV entry inh
COc1ccc(N2CCN(C(=O)COc3ccc4ccccc4c3)CC2)cc1	-0.9%	·	-6.6%	-8.6%	-7.4	14.5%
Cc1ccc(N(C(=O)c2csnn2)C(C(=O)NC2CCCCC2)c2ccccn2)c(C)c1 (configuration not stated)	-9.2%	i	2.1%	-5.8%	-62.0*	-4.1%[46.1 µM]
COc1ccccc1N1CCN(C(=O)c2cc(CC(C)C)on2)CC1	27.6%[46.1 µM]	-8.6%	10.6%	·	-3.6	7.7%[46.1 µM]
O=C(NCc1ccccc1F)c1cccc(NC(=O)N2CCSc3ncccc32)c1	0.8%[46.1 µM]	-5.6%	-1.3%	·	+	·
CC1CC(C)CN(c2ccc(C(=O)NCc3ccc4c(c3)OCO4)cc2[N+](=O)[O-])C1 (configuration not stated)	9.0%	-7.7%	-2.7%	?	-62.4*	?
Cc1ccc(-c2nc(S(=O)(=O)c3ccc(C)cc3)c(SCC(=O)NC3CCCCC3)o2)cc1	0.5%[46.1 µM]	?	?	·	-0.8	-4.9%[46.1 µM]
Cc1c(/C=N\NC(=O)C2COc3ccccc3O2)c2ccccc2n1C (configuration not stated)	?	-21.1%	?	?	-85.9*	-20.0%
CCCCNS(=O)(=O)c1ccc(NC(=O)Cc2ccc(OC)cc2)cc1	-17.2%[46.1 µM]	-4.9%	-17.3%	?	-67.0*	?
COc1cc(C(C(=O)NC2CCCC2)N(Cc2ccco2)C(=O)c2snc(C(N)=O)c2N)cc(OC)c1OC (configuration not stated)	-3.4%	-25.1%	-22.4%	-11.6%	18.5	-8.8%[46.1 µM]
O=C(CCSc1ccccc1)NCC1CCCO1 (configuration not stated)	3.9%	-8.8%	-5.6%	15.1%	-18.0	5.0%
Cc1ccc(C(=O)/C=C/c2ccc(F)cc2)o1	?	-19.5%	?	-11.4%	?	?
NS(=O)(=O)c1ccc(N/N=C/c2ccccc2C(=O)O)c([N+](=O)[O-])c1	3.5%	6.4%	-8.0%	-11.7%	-23.5	-16.5%[46.1 µM]
c1ccc2nc3c(cc2c1)CCCC3	·	i	7.2%	·	·	·
O=C(NC1(C(F)(F)F)NC(=O)N(CCc2ccccc2)C1=O)c1ccccc1Cl (configuration not stated)	6.6%[46.1 µM]	-6.3%	-0.2%	·	5.2	-12.8%[46.1 µM]
CC(Sc1nc2c([nH]c3ccccc32)c(=O)n1-c1ccccc1)c1ccccc1 (configuration not stated)	?	-14.7%	-20.7%	·	-82.6*	·
COC(=O)C1CC23C=CCN4CCC5(c6ccccc6NC15C2C)C43 (configuration not stated)	?	12.6µM*	?	-3.8%	-83.5*	?
COc1cccc(CNC(=O)c2cnn(-c3ncc4c(n3)-c3ccccc3CCC4)c2C)c1OC	·	i	-18.4%	·	·	·
COc1ccc2cc(-c3cc(C(=O)OCC(=O)NC4CCS(=O)(=O)C4)c4ccccc4n3)ccc2c1 (configuration not stated)	3.55µM*	?	-25.9%	?	65.7	3.16µM*
CCN(CC)c1nn2c(=O)c(C(=O)NCc3ccc(N(C)C)cc3)cnc2s1	?	-11.9%	-3.8%	·	2.8	·
Cc1[nH]c(C)c(S(=O)(=O)NCc2ccc(OC(C)C)cc2)c1C(=O)N1CCCC1	·	-11.0%[7.34 µM]	-11.4%[7.34 µM]	4.7%	-30.8	·
Cc1ccc(CC(=O)N2CCN(c3cccc(C(F)(F)F)c3)CC2)cc1	?	·	-13.1%	9.7%	-17.9	-13.5%
COc1ccccc1OCCSc1nc2ccccc2n1CC(=O)N1CCOCC1	23.2%[46.1 µM]	-4.7%	-1.1%	·	26.3	-7.7%[46.1 µM]
